Test results reported in PubChem BioAssay.
Inconclusive results are not listed. Activity calls are given as the source filed them.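 The calls were made as follows, unless noted: active = aptamer binding inhibition above 30%, about 3 SD of noise from non-fluorescent compounds; inactive = inhibition at or below 30%.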

Columns and labels:
[1] = rapamycin-like changes in RPL19A-GFP expression – cell-based, S. cerevisiae, multiplex flow cytometry, primary screen (AID 1862; in the data active = percent of DMSO control GFP below about 86%;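 also: lower values mimic rapamycin by blocking the RPL19A rise seen in DMSO cells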); settings: S. cerevisiae RPL19A-GFP strain, flow cytometry fluorescence, 3 h; at 10 µM; stronger effect = lower value
[2] = TOR pathway RTG branch CIT2 reporter changes – S. cerevisiae, GFP fusion, multiplex flow cytometry, primary screen (AID 1870;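 active = percent response above a set limit, the screen-wide mean plus 3 SD, cut at about 130% in these data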;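 also: barcoded CIT2-GFP strain pooled with four other GFP strains with rapamycin as positive control; median GFP fluorescence per well over plate mean of DMSO wells so 100% = DMSO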); settings: S. cerevisiae CIT2-GFP expression, 3 h, at 10 µM, stronger effect = higher value
[3] = TOR pathway LAP4-GFP level changes – S. cerevisiae, multiplex flow cytometry, primary screen (AID 1873;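 active = GFP signal, as percent of the solvent control, above the screen mean plus 3 SD, about 149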); settings: S. cerevisiae LAP4-GFP expression, 3 h, at 10 µM, stronger effect = higher value
[4] = yeast AGP1-GFP level changes, GLN3 branch – cell-based, multiplex flow cytometry, S. cerevisiae, primary screen (AID 1887;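 active = GFP signal above the screen-wide mean plus 3 SD, that is over about 124.5% of the solvent control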;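 also: AGP1-GFP fusion strain of S. cerevisiae within a five-strain barcoded multiplex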); settings: 3 h, at 10 µM, stronger effect = higher value
[5] = reduced mouse 2C T cell binding to pMHC/ICAM-1 vesicles – MLPCN validation set, flow cytometry, LFA-1/ICAM-1 modulator project, pilot screen (AID 2523;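 active = response below a set limit, under 55% cells CD8-positive and vesicle-bound, and CD8 cells' 90th-percentile brightness under 279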;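 as to vesicle binding response: mean PE anti-B7-1 fluorescence of CD8+ cells relative to row control; 100% = QL9-loaded vesicles with DMSO vehicle in the same plate row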); settings: 2C mouse CD8+ T cells, at 7 µM, stronger effect = lower value; double positive events: measured here: CD8+/vesicle+ event percentage
[6] = biological target: Integrin beta-1 (Homo sapiens) + Integrin alpha-4 (Homo sapiens) (UniProt P13612+P05556); experiment: alpha4beta1 integrin LIBS antibody binding reduction – U937 cells, HUTS-21 mAb, flow cytometry, validation set, VLA-4 allosteric modulator project, pilot screen (AID 2674;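 active = inhibition above 50%, about 3 SD of the validation set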;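 also: antibody binding induced by the VLA-4 ligand LDV present at three times its Kd; 0% = LDV ligand with antibody and no compound and 100% = antibody without LDV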); settings: HUTS-21 LIBS mAb binding, at 6.7 µM, stronger effect = higher value, binding induced by LDV ligand
[7] = biological target: Beta-adrenergic receptor kinase 1 (Homo sapiens) (UniProt P25098); experiment: GRK2 binders displacing RNA aptamer, biochemical, validation, human GRK2, bead flow cytometry (AID 488806); settings: bead-bound GRK2, FAM-aptamer displacement, at 10 µM, stronger effect = higher value
[8] = biological target: AP-2 complex subunit beta (Homo sapiens) (UniProt P63010); experiment: beta-arrestin/AP2 interaction blockers – biochemical, validation set, GST-AP2 beads, flow cytometry, pilot screen (AID 504541;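 active = inhibition above 54%, about 3 SD of non-fluorescent compounds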;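 also: AP2 carries R879A mutation and is captured from E. coli lysate; bead-bound FITC arrestin peptide fluorescence measuring arrestin peptide binding to AP2; 0% = DMSO wells and 100% = excess unlabeled arrestin peptide control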); settings: FITC arrestin peptide, at 10 µM, stronger effect = higher value, AP2 beta2 appendage fragment, R879A mutant
[9] = cytosolic pH regulators acting via V-ATPase – S. cerevisiae, pHLuorin, HTS validation (AID 504600; in the data active = response above about 15%;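 also: plate controls were DMSO for no effect and reference compound for full effect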); settings: V-ATPase proton transport, at 10 µM, stronger effect = higher value
[10] = system: anti-desmoglein-3 scFv antibody binding to human DSG3; experiment: blockers of pathogenic pemphigus antibody–desmoglein-3 binding – biochemical, validation compound set, bead-based, flow cytometry, pilot screen (AID 588368;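 active = binding below the plate cutoff, the plate median minus 3 SD, with a reading above zero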;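 also: signal is the median channel fluorescence of bead-bound GFP antibody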); settings: Protein G beads, DSG3-Fc, scFv-GFP binding, at 10 µM, stronger effect = lower value
[11] = Nile Red efflux blockade in pump-expressing yeast – validation compound set, multiplex, phenotypic, pilot screen (AID 588506;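 active = efflux inhibition above 0.42, the validation set average plus 4 SD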;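 also: Nile Red retained in cells so higher fluorescence means more efflux inhibition; 0 = negative control wells and 1 = enniatin B 25 µM full block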); settings: S. cerevisiae pump-expressing triplex, Nile Red efflux flow cytometry; at 10 µM; stronger effect = higher value; the pumps come from Candida albicans
[12] = biological target: ATP-binding cassette sub-family B member 6 (Homo sapiens) (UniProt Q9NP58); experiment: blockers of ABCB6-driven porphyrin uptake – K562-ABCB6 cells, flow cytometry, validation set, pilot screen (AID 588550;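 active = inhibition above the screen-wide mean plus 3 SD, about 51%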;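 also: 0% = DMSO wells and 100% = benzethonium chloride 70 µM positive control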); settings: K562-ABCB6 porphyrin accumulation, 1 h, at 10 µM, stronger effect = higher value
[13] = AML differentiation inducers, ER-HoxA9 marrow cells – cell-based, GFP/MAC1 double positive, flow cytometry, validation set, primary screen (AID 588685;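 active = differentiation response of at least 50%, scaled between solvent and reference control, from cells with both markers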;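 also: compound exposure lasts four days before antibody staining and flow analysis; 0% = DMSO wells and 100% = 5 µM fulvestrant positive control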); settings: stronger effect = higher value, normalized: vehicle 0, fulvestrant 100
[14] = calorie-restriction mimetic ROS inhibitors, yeast – validation compound set, pilot screen (AID 2706;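 active = superoxide response below 65% of plate, a cut near 3 SD across the whole screen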;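 also: yeast exposed to compound for one week at 30 degrees C before staining; 100% = mean of all compound wells on the same plate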); settings: S. cerevisiae aging, superoxide DHE fluorescence; at 10 µM, stronger effect = lower value
[15] = biological target: Beta-2 adrenergic receptor (Homo sapiens) (UniProt P07550); experiment: agonist-induced loss of surface beta2AR – cell-based, FAP fluorogen, flow cytometry, validation set, pilot screen (AID 504459;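 active = percent response above 42, roughly 3 SD of non-fluorescent test compounds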;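 also: agonist-driven loss of surface beta2AR via internalization measured by FAP dye flow cytometry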); settings: Am2.2-beta2AR cells, at 10 µM, stronger effect = higher value
[16] = TOR pathway GLN3 branch reporter MEP2-GFP changes – S. cerevisiae, multiplex flow cytometry, primary screen (AID 1867;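 active = GFP response, as percent of the DMSO control, above the screen-wide mean plus 3 SD, about 139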;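 also: median GFP channel fluorescence of barcode-gated MEP2-GFP cells measured by flow cytometry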); settings: S. cerevisiae MEP2-GFP strain, 3 h, at 10 µM, stronger effect = higher value, 100% means same as DMSO wells

Sequence of ATP-binding cassette sub-family B member 6 (Homo sapiens) (Q9NP58 whole entry, looked up): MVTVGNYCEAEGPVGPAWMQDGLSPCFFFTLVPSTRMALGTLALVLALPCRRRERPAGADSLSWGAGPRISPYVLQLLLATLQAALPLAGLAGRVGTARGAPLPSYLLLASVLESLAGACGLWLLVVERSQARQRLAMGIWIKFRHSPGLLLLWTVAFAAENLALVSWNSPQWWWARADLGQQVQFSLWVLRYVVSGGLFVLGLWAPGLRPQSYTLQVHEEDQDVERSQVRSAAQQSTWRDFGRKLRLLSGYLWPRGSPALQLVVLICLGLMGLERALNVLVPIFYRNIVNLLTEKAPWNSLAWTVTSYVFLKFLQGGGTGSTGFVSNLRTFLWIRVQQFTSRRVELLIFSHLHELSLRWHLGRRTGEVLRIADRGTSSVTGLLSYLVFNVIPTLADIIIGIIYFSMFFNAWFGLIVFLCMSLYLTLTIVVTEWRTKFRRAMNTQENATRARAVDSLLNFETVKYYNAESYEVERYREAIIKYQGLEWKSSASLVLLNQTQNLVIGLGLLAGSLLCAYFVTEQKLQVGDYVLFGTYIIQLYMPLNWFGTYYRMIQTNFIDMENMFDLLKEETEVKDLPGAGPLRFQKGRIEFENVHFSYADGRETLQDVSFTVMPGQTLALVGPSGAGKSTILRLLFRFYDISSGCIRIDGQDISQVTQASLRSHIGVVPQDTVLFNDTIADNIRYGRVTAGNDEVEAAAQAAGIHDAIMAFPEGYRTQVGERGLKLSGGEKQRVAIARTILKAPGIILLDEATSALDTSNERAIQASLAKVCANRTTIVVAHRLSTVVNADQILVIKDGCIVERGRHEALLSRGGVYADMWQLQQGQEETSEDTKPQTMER
Sequence of Beta-adrenergic receptor kinase 1 (Homo sapiens) (P25098 whole entry, looked up): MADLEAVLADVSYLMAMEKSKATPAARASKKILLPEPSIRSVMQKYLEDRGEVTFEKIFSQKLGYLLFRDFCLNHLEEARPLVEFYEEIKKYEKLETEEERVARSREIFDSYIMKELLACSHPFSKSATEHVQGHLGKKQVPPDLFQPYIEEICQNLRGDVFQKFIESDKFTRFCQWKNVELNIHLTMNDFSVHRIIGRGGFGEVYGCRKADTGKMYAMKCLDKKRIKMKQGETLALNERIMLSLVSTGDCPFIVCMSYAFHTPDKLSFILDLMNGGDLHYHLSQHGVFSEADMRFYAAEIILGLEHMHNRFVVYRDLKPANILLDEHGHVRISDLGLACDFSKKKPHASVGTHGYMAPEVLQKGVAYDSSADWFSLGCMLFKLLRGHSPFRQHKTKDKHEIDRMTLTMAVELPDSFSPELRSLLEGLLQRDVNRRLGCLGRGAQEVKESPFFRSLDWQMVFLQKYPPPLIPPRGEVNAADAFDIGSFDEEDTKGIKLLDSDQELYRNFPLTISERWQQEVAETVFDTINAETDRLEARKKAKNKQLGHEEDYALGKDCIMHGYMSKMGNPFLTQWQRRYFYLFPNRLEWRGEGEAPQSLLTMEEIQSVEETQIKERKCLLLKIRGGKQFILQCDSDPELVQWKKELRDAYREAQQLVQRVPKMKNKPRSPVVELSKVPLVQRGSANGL
Sequence of Beta-2 adrenergic receptor (Homo sapiens) (P07550 whole entry, looked up): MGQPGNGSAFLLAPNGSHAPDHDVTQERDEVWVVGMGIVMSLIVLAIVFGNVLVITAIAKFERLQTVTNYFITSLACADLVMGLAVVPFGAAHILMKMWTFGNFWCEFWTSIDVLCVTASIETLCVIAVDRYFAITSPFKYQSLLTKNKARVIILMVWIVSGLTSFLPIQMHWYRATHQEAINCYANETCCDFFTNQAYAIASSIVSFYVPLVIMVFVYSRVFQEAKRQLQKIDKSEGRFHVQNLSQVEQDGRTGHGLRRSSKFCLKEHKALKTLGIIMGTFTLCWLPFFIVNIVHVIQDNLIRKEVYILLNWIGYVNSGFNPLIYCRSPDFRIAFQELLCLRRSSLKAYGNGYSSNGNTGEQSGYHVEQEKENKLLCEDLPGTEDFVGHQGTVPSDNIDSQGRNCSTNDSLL
Sequence of AP-2 complex subunit beta (Homo sapiens) (P63010 whole entry, looked up, the tested form may be a part, one chain of several): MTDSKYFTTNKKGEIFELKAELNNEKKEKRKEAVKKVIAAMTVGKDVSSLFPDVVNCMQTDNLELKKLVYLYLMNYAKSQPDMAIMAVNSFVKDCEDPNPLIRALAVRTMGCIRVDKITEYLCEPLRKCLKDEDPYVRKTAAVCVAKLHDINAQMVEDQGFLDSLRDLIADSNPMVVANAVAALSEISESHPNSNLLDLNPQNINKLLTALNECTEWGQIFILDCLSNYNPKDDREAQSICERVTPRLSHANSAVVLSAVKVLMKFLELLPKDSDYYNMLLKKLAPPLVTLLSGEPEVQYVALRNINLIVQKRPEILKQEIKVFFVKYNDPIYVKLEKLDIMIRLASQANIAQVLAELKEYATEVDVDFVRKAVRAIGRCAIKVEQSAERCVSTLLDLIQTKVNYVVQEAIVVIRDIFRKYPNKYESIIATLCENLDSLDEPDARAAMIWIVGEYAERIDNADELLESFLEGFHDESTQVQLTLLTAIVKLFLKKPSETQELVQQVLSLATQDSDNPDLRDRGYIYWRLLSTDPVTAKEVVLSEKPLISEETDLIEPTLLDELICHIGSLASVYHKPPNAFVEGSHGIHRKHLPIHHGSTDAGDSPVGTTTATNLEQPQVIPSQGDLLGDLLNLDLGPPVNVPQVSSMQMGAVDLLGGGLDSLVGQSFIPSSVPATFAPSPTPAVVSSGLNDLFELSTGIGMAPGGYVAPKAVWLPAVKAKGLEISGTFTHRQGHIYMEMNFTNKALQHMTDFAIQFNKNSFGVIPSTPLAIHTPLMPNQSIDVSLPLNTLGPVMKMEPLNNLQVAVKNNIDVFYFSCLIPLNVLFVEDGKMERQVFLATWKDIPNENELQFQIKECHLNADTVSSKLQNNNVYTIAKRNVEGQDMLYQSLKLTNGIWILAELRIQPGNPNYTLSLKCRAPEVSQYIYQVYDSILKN
Sequence of Integrin beta-1 (Homo sapiens) + Integrin alpha-4 (Homo sapiens) (P05556 whole entry, looked up): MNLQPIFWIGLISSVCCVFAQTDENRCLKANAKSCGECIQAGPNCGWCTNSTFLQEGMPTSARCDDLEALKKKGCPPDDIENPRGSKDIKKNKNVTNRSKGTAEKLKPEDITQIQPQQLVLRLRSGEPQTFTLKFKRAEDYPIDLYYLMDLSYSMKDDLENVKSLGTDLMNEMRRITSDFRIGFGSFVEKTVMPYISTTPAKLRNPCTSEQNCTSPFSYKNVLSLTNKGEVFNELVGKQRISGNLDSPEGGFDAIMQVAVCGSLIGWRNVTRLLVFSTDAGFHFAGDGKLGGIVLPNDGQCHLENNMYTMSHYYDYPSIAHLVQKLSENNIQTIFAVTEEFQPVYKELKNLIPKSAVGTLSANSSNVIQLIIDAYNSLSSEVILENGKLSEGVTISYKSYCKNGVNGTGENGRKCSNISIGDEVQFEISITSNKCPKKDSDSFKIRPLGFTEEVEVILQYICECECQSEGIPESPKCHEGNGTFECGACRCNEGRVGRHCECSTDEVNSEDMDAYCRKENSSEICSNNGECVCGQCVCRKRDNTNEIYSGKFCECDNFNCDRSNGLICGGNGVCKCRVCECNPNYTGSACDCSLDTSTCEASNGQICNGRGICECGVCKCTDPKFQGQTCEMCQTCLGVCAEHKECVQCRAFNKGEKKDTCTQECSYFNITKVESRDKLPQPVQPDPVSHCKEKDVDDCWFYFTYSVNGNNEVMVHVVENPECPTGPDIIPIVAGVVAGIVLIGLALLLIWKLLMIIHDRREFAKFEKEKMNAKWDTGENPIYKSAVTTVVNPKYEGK
Sequence of Integrin beta-1 (Homo sapiens) + Integrin alpha-4 (Homo sapiens) (P13612 whole entry, looked up): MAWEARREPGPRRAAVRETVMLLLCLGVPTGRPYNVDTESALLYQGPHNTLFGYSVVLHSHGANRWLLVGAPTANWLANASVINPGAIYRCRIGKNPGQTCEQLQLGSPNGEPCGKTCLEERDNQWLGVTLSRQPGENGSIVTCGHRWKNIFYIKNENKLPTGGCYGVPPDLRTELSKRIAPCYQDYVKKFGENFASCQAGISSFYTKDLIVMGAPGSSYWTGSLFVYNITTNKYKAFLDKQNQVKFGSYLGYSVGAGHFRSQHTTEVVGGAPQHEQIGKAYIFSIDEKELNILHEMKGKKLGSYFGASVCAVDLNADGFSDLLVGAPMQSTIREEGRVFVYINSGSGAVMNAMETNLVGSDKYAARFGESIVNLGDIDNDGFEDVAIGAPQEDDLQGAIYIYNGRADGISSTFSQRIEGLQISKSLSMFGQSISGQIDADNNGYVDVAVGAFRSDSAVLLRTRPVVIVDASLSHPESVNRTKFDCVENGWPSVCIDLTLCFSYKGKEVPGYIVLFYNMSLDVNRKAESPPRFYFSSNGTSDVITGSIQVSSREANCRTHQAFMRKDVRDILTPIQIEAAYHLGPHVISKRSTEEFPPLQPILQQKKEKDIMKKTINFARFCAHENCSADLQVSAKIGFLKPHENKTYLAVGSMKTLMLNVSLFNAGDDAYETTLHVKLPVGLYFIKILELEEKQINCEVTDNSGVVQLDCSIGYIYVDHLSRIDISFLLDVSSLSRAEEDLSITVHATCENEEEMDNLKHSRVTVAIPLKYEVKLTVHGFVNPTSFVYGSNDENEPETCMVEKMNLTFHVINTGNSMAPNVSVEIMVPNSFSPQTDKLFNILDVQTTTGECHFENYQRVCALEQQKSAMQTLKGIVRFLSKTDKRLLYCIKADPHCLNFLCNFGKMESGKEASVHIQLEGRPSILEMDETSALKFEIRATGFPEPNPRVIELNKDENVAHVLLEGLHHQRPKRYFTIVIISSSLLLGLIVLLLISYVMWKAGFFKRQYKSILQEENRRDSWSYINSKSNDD

Row | SMILES | percent of DMSO control GFP [1] | percent response of DMSO control [2] | GFP response vs DMSO [3] | GFP response, % of DMSO [4] | double positive events [5] [%] | vesicle binding response [5] | inhibition [6] | aptamer binding inhibition [7] | inhibition [8] | response [9] | binding (% of control) [10] | efflux inhibition (fraction of control) [11] | inhibition [12] | differentiation response [13] | superoxide response (% of plate) [14] | response [15] | GFP response vs DMSO [16]
1 | COCCc1ccc(OCC(O)CNC(C)C)cc1 (stereo not drawn) | 103% (inactive) | 98.9% (inactive) | 87.4% (inactive) | 97.6% (inactive) | 68.1 | 212% (inactive) | 7.85% (inactive) | -2% (inactive) | -6% (inactive) | 1.04% (inactive) | 105% (inactive) | 0.21 (inactive) | 7% (inactive) | 5.13% (inactive) |  |  | 
2 | C=CCc1cc(Cl)ccc1OCCOCCN(C)C | 103% (inactive) | 108% (inactive) | 75.2% (inactive) | 88.5% (inactive) | 60 | 144% (inactive) | -4.52% (inactive) | 4% (inactive) | -5.37% (inactive) | -5.95% (inactive) | 102% (inactive) | -0.17 (inactive) | 1% (inactive) | 16.8% (inactive) | 98.8% (inactive) | 3.31% (inactive) | 
3 | C[C@]12CC[C@@H]3c4ccc(OS(=O)(=O)O)cc4CC[C@H]3[C@@H]1CCC2=O | 90.6% (inactive) | 96.6% (inactive) | 79.2% (inactive) |  | 73.4 | 292% (inactive) | 5.49% (inactive) | -3% (inactive) | -3.24% (inactive) | 3.54% (inactive) | 104% (inactive) | -0.24 (inactive) | 11% (inactive) | 6.55% (inactive) | 95.8% (inactive) | 0.04% (inactive) | 120% (inactive)
4 | NS(=O)(=O)c1cc2c(cc1Cl)NC(CSCc1ccccc1)=NS2(=O)=O | 97% (inactive) | 118% (inactive) | 84.2% (inactive) |  | 40.1 | 27.2% (active) | -6.15% (inactive) | 2% (inactive) | -7.6% (inactive) | 0.08% (inactive) | 103% (inactive) | -0.24 (inactive) | 3% (inactive) | 13.9% (inactive) | 95.7% (inactive) | 5.55% (inactive) | 119% (inactive)
5 | O=C1C2C3C=CC(C4CC34)C2C(=O)N1/N=C/c1ccc(-c2ccc([N+](=O)[O-])cc2)o1 (stereo not drawn) | 103% (inactive) | 101% (inactive) | 85.4% (inactive) | 87.7% (inactive) | 57.9 | 153% (inactive) | -0.43% (inactive) | 4% (inactive) | 14.3% (inactive) | 1.6% (inactive) | 102% (inactive) | 0.19 (inactive) | 7% (inactive) | 0% (inactive) | 95.5% (inactive) | 25.8% (inactive) | 
6 | CC12CCC(C(=O)N3CCCCC3)([C@H](Br)C1=O)C2(C)C (stereo partly drawn) | 90.6% (inactive) | 101% (inactive) | 78.7% (inactive) |  | 65.8 | 272% (inactive) | 8.4% (inactive) | -1% (inactive) | -4.61% (inactive) | 0.52% (inactive) | 98.5% (inactive) | -0.13 (inactive) | 11% (inactive) | -1.64% (inactive) | 101% (inactive) | -6.79% (inactive) | 119% (inactive)
7 | O=C(OCC1OC2OC3(CCCCC3)OC2C2OC3(CCCCC3)OC12)c1ccccc1 (stereo not drawn) | 90.9% (inactive) | 116% (inactive) | 76.5% (inactive) |  | 60.9 | 154% (inactive) | 5.49% (inactive) | 5% (inactive) | 5.67% (inactive) | 1.42% (inactive) | 128% (inactive) | 0.09 (inactive) | 5% (inactive) | -0.82% (inactive) | 102% (inactive) | 11.7% (inactive) | 104% (inactive)
8 | CC1CNCCN1S(=O)(=O)c1cccc2cnccc12 (stereo not drawn) | 95% (inactive) | 104% (inactive) | 111% (inactive) | 91.3% (inactive) | 62.9 | 918% (inactive) | 17.2% (inactive) | 3% (inactive) | -9.84% (inactive) | 1.37% (inactive) | 96.3% (inactive) | -0.07 (inactive) | 2% (inactive) | 14.9% (inactive) | 91.3% (inactive) | -6.28% (inactive) | 
9 | O=c1c2ccccc2nnn1Cc1cccc2ccccc12 | 89.1% (inactive) | 103% (inactive) | 78.7% (inactive) |  | 61 | 217% (inactive) | -13.9% (inactive) | 1% (inactive) | -7.09% (inactive) | 3.28% (inactive) | 99% (inactive) | -0.2 (inactive) | 13% (inactive) | -0.82% (inactive) | 103% (inactive) | -3.06% (inactive) | 105% (inactive)
10 | COc1ccc(CN(C)CCc2ccccn2)cc1OC | 104% (inactive) | 102% (inactive) | 74.3% (inactive) | 90.6% (inactive) | 55.5 | 91.8% (inactive) | -15.4% (inactive) | 3% (inactive) | -9.53% (inactive) | 20.5% (active) | 98.7% (inactive) | -0.03 (inactive) | 2% (inactive) | -28% (inactive) | 95.8% (inactive) | 6.81% (inactive) | 
